From PubChem BioAssay
Rows were chosen to be rich in hits. Some 3.5% of all compounds tested hit in one or more screens of this group.
GPR151 activ: activators of human GPR151, primary screen, cell-based, PathHunter beta-arrestin, luminescence; actives 1% (n = 650,000); AID 1508602, 2020; PathHunter beta-arrestin GPR151 cells; activation, % at 11.2 µM; G-protein coupled receptor 151 (Homo sapiens), Q8TDV0; in the data active = activation above about 4.9%;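 note: 0% = median of compound wells and 100% = cells with positive control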
Target sequence (Q8TDV0 whole entry, looked up): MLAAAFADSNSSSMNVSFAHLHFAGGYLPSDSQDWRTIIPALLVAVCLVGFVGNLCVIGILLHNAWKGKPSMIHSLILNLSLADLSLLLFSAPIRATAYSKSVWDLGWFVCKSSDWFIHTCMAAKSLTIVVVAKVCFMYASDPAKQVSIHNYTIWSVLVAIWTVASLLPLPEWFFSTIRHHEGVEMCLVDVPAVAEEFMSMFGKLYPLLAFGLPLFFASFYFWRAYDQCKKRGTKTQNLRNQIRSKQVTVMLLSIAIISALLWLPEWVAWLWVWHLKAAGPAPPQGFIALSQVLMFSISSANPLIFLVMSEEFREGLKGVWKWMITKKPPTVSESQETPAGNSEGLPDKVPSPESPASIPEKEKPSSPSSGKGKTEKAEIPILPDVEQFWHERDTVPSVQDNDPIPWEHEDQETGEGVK
FBW7 act: FBW7 E3 ligase activators, primary screen, biochemical, AlphaScreen, human; AlphaScreen FBW7–phospho-cyclin E peptide binding, activator screen; normalized activity (activation), % at 26.1 µM; actives 0.13% (n = 650,000); AID 1259310, 2017; in the data active = normalized activity above about 1.9%;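 note: purified mutant Fbw7 with reduced substrate affinity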
TEAD-YAP block: TEAD-YAP interaction inhibition, primary screen, TEAD-YAP interaction inhibitor project, luminescence, HEK-TIYL cells | TEAD-Gal4/YAP UAS-luciferase luminescence | inhibition, % at 9.12 µM | AID 1259422, 2018 | actives 1.4% (n = 640,000); in the data active = inhibition above about 32%;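 note: 0% = median of test compound wells and 100% = reference inhibitor wells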
MITF inh: MITF inhibitors, primary screen, biochemical, AlphaScreen, human | AlphaScreen MITF homodimerization, bead proximity signal | inhibition, % at 2.6 µM | actives 0.91% (n = 650,000); in the data active = inhibition above about 50%;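 note: 0% = vehicle wells with protein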
Starred values were filed as active, the others as inactive; ! = repeats disagree.

SMILES	GPR151 activ	FBW7 act	TEAD-YAP block	MITF inh
O=C(Cn1c2ccccc2c(=O)c2ccccc21)N/N=C/c1ccccc1O	1.0	0.1	45.0*	15.0
Cc1cc(/C=C(\C#N)C(=O)N2CCOCC2)c(C)n1C1CCCC1	-2.6	-0.1	32.4*	5.7
CCN(Cc1ccccc1)S(=O)(=O)c1cc(C(=O)Nc2ccc(Br)cc2)ccc1F	1.3	-0.1	50.3*	-0.6
O=C(NCCO)c1ccnc(N2CCC(N3CCOCC3)CC2)c1	-0.5	0.0	-7.4	13.2
CC(C)n1nccc1-c1nnc(NC(=O)c2ccc(Cl)cc2Cl)o1	-0.9	0.0	11.9	2.7
Cn1c(=O)c(C(=O)NCc2ccco2)c(O)c2ccccc21	-1.6	0.5	-4.7	14.3
Cc1ccccc1-n1nc2c(c1NC(=O)c1cc([N+](=O)[O-])ccc1Cl)CS(=O)(=O)C2	3.2	-0.1	67.3*	-18.9
N#Cc1nc(-c2cccc(Cl)c2)oc1N1CCN(C(=O)c2ccc(Cl)cc2)CC1	4.6	-0.1	-6.7	-6.5
C/C=C(\C)CN1CCc2c(C(=O)N(C)C(C)c3ccco3)c(OC)cc(=O)n2CC1 (stereo not given)	-0.7	0.2	-2.3	-1.9
COc1ccc(/C=C/C(=O)Nc2ccccc2F)cc1	-11.3	0.1	79.5*	9.7
Cc1ccc(S(=O)(=O)N(CC(=O)NCc2ccncc2)Cc2ccccc2)cc1	-1.2	1.9*	-2.0	24.1
COCCN1CCN(Cc2nc(-c3ccccn3)no2)CC1	-0.4	0.0	-6.2	11.1
COc1ccc(OC)c(C(C)NC(=S)Nc2ccc(S(N)(=O)=O)cc2)c1 (stereo not given)	0.9	0.2	7.0	-28.5
COc1ccc(COC(=O)N/N=C(\C)CC(=O)NCCc2ccc(OC)c(OC)c2)cc1	-0.6	0.1	-6.9	-0.1
Nc1ccc(Oc2ccc3c(c2)C(=O)N(Cc2cccnc2)C3=O)cc1	1.1	-0.1	34.8*	10.3
COc1ccc(O)c(CN2CCc3nnc(CNC(=O)c4cccc(F)c4)n3CC2)c1	0.6	0.1	-2.6	15.9
O=C1Nc2c(I)cccc2C1=O	-1.0	0.1	5.6	10.6
COc1ccc2[nH]c(C)cc(=S)c2c1	1.0	0.0	42.2*	6.8
Cc1c(C(=O)NC(C)c2ccccc2)oc2ccc(S(=O)(=O)N3CCOCC3)cc12 (stereo not given)	0.6	0.0	-0.5	1.8
COc1ccc2nc(NC(=O)c3cc(Br)ccc3Cl)sc2c1	-1.1	0.0	-18.3	1.2
COc1cc(C2CC(=O)Nc3c2ccc2ccccc32)c(Br)c(OC)c1OC (stereo not given)	0.3	0.0	59.0*	-17.5
CCOC(=O)c1c(C)[nH]c(C(=O)N/N=C\c2cccc(OC)c2)c1C	0.7	0.0	45.7*	-2.3
COC(=O)c1ccc(N2CCCCCC2)c(NS(=O)(=O)c2ccc(OC)cc2)c1	0.7	-0.5	56.7*	-4.0
CCOC(=O)c1cc2c(=O)n3ccccc3nc2n(CCOC)c1=NC(=O)C1CCCCC1	-2.0	0.4	36.9*	-3.1
CC(=O)c1ccc(N2CCN(C(=S)NCC3CCCO3)CC2)cc1 (stereo not given)	1.3	0.0	-2.2	5.9
SMILES	GPR151 activ	FBW7 act	TEAD-YAP block	MITF inh
CCCOC(=O)CSC1=C(C#N)C(c2cccc(Cl)c2)CC(=O)N1 (stereo not given)	0.4	0.2	62.4*	1.6
O=c1oc2ccccc2c(O)c1Cc1cc(Cl)c2cccnc2c1O	1.3	0.3	0.6	16.3
CC(=O)c1c(C)[nH]c(C(=O)OCC(=O)Nc2cccc(S(=O)(=O)N3CCCC3)c2)c1C	0.1	-0.1	32.8*	5.9
COc1ccc(OCC(=O)Nc2ccc(-c3cc4ccccc4oc3=O)cc2)cc1	-0.1	-0.1	43.3*	-8.0
c1ccc2[nH]c(-c3cc(-c4cc(-c5nc6ccccc6[nH]5)c5ccccc5n4)nc4ccccc34)nc2c1	-9.7	0.1	82.0*	11.4
CSc1ccc(/C=N\NC(=O)c2ccccn2)cc1	-7.0	0.6	49.3*	10.9
CCCCCC(=O)N/N=C/c1c(F)cccc1Cl	1.3	0.4	-17.1	9.8
Cc1cc(C)c[n+](C(C)C(=O)c2ccc(-c3ccccc3)cc2)c1 (stereo not given)	0.6	0.3	71.5*	4.0
O=C(Nc1ccc(-n2cccn2)cc1)C1CCN(Cc2nc3c(s2)CCCC3)CC1	-0.4	-0.2	37.7*	-5.4
Cc1ccc(/C=C/C(=O)c2ccc(N3CCOCC3)cc2)s1	0.2	-0.3	49.4*	-0.8
C/C(=N/N1CCN(C)CC1)c1c(C(F)(F)F)[nH]n(-c2nc3ccccc3s2)c1=O	-8.0	0.0	49.2*	8.0
CC(Oc1cccc2ccccc12)C(=O)N/N=C/c1cc([N+](=O)[O-])ccc1O (stereo not given)	2.3	0.1	36.9*	18.8
CC(=O)Nc1ccc(Nc2ccnc(Nc3ccc4ncccc4c3)n2)cc1	-0.6	0.0	36.6*	5.3
COc1ccc(S(=O)(=O)Nc2cc(C)ccc2OC)cc1	-0.4	-0.1	58.0*	1.1
CC(=O)c1c(C)[nH]c(C(=O)OCC(=O)Nc2nc(-c3ccc(C)cc3)cs2)c1C	2.1	0.7	36.7*	-13.2
O=C(NCCc1ccccc1)c1ccc(OC2CCN(C(=O)c3cscn3)CC2)cc1	0.5	-0.1	64.4*	9.6
COc1cc(/C=N/NC(=O)COc2ccc(Cl)cc2Br)ccc1O	0.0	0.0	5.8	13.2
c1ccc(-c2cnc3ccc(NCc4ccc5c(c4)OCO5)nn23)cc1	0.2	-0.3	3.7	2.2
CC1CCN(S(=O)(=O)c2ccc(F)c(C(=O)Nc3ccc(F)cc3)c2)CC1	0.4	0.0	-11.0	-9.4
CN1CCOc2cc(S(=O)(=O)NCc3ccccc3)ccc21	0.1	-0.2	7.7	12.3
COc1cc(NC(=O)C2COc3ccccc3C2)ccc1-c1cn[nH]c1 (stereo not given)	2.3	0.2	1.9	-0.7
COc1ccc(S(=O)(=O)N2CCN(C3CCCCCCC3)CC2)cc1	0.0	0.1	1.0	31.5
O=C(Nc1ccc(CN2CCOCC2)cc1)c1cnn2ccccc12	-4.2	-0.2	91.3*	7.0
COc1cc(/C=N/NC(=O)c2cc(OC)c(OC)c(OC)c2)cc(OC)c1O	0.3	0.0	56.5*	10.4
C=CCNCCCOc1ccc(Br)cc1Cl	-2.6	-0.1	-17.9	15.1
SMILES	GPR151 activ	FBW7 act	TEAD-YAP block	MITF inh
COc1ccccc1N=C1NN=C(c2ccccc2OC)CS1	-0.8	-0.4	-12.8	0.5
c1ccc2c(CN3CCOCC3)cccc2c1	-0.1	0.2	7.8	37.7
CC(=O)c1cccc(N(CC(=O)Nc2ccc(CC#N)cc2)S(C)(=O)=O)c1	1.7	-0.6	11.0	2.5
COCCNC(=O)c1ccc2cncc(-c3cc4ccccc4o3)c2n1	-0.1	0.2	60.5*	5.2
CC1C=CCC2C(=O)N(c3cccc(C(=O)N4CCN(c5ccccc5)CC4)c3)C(=O)C12 (stereo not given)	1.4	-0.1	-0.4	5.5
CC(C)n1cnc2c(NCc3nc4ccccc4[nH]3)nc(NCc3cccnc3)nc21	-2.2	-0.1	58.9*	18.1
CCOC(=O)CN(c1cccc(C)c1)C1SC(=O)N(Cc2cccc(C(=O)O)c2)C1=O (stereo not given)	0.0	0.6	-4.6	0.9
CC(=O)Nc1cc(-c2ccccc2)nn1Cc1ccc(Cl)cc1	1.0	0.0	-0.3	1.4
c1ccc(-n2cnc3c(NCCN4CCOCC4)nc(Nc4ccccn4)nc32)cc1	0.5	0.2	35.1*	-6.4
